SMN2 splice enh = qHTS Assay for Enhancers of SMN2 Splice Variant Expression; HEK293 SMN2-luciferase splicing reporter, luminescence, 30-36 h; Potency, µM (series often up to 46.1 µM), for inactives: top-dose activity change, positive = activation, most hits filed as activators; 210,000 tested, 2.8% active; note: % of control where 0% means no effect; nearly all actives have a fitted effect of over 55% in size
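HEK293 cells carry an SMN2 minigene-luciferase reporter in which exon 7 inclusion puts luciferase in frame. Cells were seeded at 2000 cells/well, attached for 10-12 hours, then exposed to compounds for 30-36 hours at 37C before ONE-Glo luminescence.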
FLuc modulator = qHTS profiling assay for firefly luciferase inhibitor/activator using purifed enzyme and Km concentrations of substrates (counterscreen for miR-21 project); Luciferin 4-monooxygenase (Photinus pyralis), P08659; purified FLuc, Km substrates, luminescence inhibition; Potency, µM (titrated, usually from 57.5 µM), for the others: at the top dose activity change, negative = inhibition, actives largely listed as inhibitors; 360,000 tested, 6.9% active; AID 588342, 2011;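 note: plate controls were vehicle for no effect and reference inhibitor for full effect; nearly all actives have a fitted effect of over 55% in size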
Target sequence (P08659 whole entry, looked up): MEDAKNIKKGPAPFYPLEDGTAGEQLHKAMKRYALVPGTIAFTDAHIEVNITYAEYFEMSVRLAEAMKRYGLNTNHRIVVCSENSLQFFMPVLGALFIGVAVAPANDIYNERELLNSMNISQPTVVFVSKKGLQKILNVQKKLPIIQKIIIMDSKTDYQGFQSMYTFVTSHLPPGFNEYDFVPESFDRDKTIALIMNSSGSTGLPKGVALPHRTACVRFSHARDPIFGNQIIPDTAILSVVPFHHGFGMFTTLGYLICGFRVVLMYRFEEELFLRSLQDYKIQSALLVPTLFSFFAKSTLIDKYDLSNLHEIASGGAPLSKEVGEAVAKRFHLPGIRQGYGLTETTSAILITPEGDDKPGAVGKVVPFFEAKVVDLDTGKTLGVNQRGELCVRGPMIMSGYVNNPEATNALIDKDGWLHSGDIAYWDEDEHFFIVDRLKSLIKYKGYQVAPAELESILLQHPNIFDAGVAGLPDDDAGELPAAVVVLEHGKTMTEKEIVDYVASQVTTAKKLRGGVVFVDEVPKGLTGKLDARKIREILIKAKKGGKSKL
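Purified P. pyralis luciferase (10nM final) with 10uM D-luciferin and 10uM ATP (Km levels) in 50mM Tris acetate pH 7.5, 10mM Mg acetate, 0.01% Tween-20, 0.05% BSA; qHTS 6-point titration, ~60 µM downward; luminescence read.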
NPC1 promoter act = qHTS Assay for NPC1 Promoter Activators; Potency, µM (series often up to 9.22 µM), for inactives: at the highest dose activation, most hits filed as activators; 320,000 tested, 2.4% active; AID 485313, 2010; Huh7 NPC1 promoter luciferase reporter, 24 h; note: % of control where 0% means no effect; nearly all actives have a fitted effect of over 60% in size
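Stable NPC1-promoter luciferase Huh7 line; cpd (DMSO) 24 h, 37 °C, 5% CO2; Amplite luciferase reagent 10 min RT; luminescence readout. qHTS format.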
ELG1 genotoxic = qHTS screen for small molecules that induce genotoxicity in human embryonic kidney (HEK293T) cells expressing luciferase-tagged ELG1. HEK293T ELG1-luciferase reporter, luminescence, 16 h. Potency, µM (highest dose often 46 µM), for the others: top-dose activity change, positive = activation, most hits filed as activators. 330,000 tested, 1.3% active; note: % of control where 0% means no effect; nearly all actives have a fitted effect of over 60% in size
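Reporter readout depends on ELG1 protein level, which increases with genetic stress. After 16 hr compound exposure at 37 °C, luciferase activity was quantified using ONE-Glo.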
Rab9 promoter act = qHTS Assay for Rab9 Promoter Activators | Huh7 Rab9 promoter-luciferase reporter, luminescence, 24 h | Potency, µM (doses to about 9.22 µM), without a hit: at the highest dose activation, negative = inhibition, usual class: activators | 320,000 tested, 2.8% active; note: % of control where 0% means no effect; nearly all actives have a fitted effect of over 60% in size
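Luciferase signal after 10 min detection reagent at ambient indicates Rab9 promoter upregulation; stably transfected Huh7 cells were treated 24 h with compound in DMSO at 37 °C, 5% CO2.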
uPA surface inh = qHTS for Inhibitors of Cell Surface uPA Generation; cell surface uPA generation assay, qHTS; Potency, µM (series often up to 38.3 µM), for the others: top-dose activity change, negative = inhibition, actives largely listed as inhibitors; 330,000 tested, 0.31% active; AID 540303, 2011; active = well fitted inhibition curve with a large enough effect; inconclusive = small, poorly fitted or top-dose-only effect; inactive = no such curve, though single readings can be large or run the other way; tested in mouse RAW 264.7 cells; note: % is set by controls: 0 for no effect and ±100 for the full control effect; nearly all actives have a fitted effect of over 55% in size
Starred values were filed as active, the others as inactive; ? = inconclusive; nt = no result shown; [ ] = remark or other dose. Shown are actives, neighbours in structure and some others; about 7.3% of the full set was active somewhere. Unless noted, calls come from the whole dose curve; as a rule, active = well fitted curve in the direction sought with a large enough effect; inconclusive = small, poorly fitted or top-dose-only effect, or another doubt; inactive = no such curve, though single readings can be large; an effect the other way counts as inactive or inconclusive. Potency is the fitted concentration of half-maximal effect.

SMILES	SMN2 splice enh	FLuc modulator	NPC1 promoter act	ELG1 genotoxic	Rab9 promoter act	uPA surface inh
CCCCN(C)C(=O)c1cc2cc3cc(OC)ccc3nc2o1	?	13µM*	?	-2%	3.5µM*	?
O=C(Nc1ccccc1)C1=C[C@@H](C2CC2)C[C@@H](OCc2ccc(CO)cc2)O1	nt	11µM*	11%	10%	18%	-15%
COC(=O)c1ccc(C2/C(=C(/O)c3ccc4c(c3)CC(C)O4)C(=O)C(=O)N2Cc2ccncc2)cc1 (stereo not given)	nt	-1%	-5%	0%	-5%	-7%
CCn1cc(C2C(C(=O)Nc3cc(C)ccn3)=C(C)NC3=C2C(=O)CC(C)(C)C3)c(C)n1 (stereo not given)	3%	2%	0%	1%	-3%	-1%
Cc1ccc(F)cc1NC(=O)CCc1c(C)nn(-c2ccc(N3CCOCC3)nn2)c1C	nt	-15%	nt	nt	nt	nt
Cc1cc(OCC(=O)NCC2(N3CCOCC3)CCCCC2)ccc1Cl	nt	-8%	nt	nt	nt	nt
COc1ccc2nc(NC(=S)N(C)C)sc2c1	-18%	1.9µM*	0.71µM*	0.82µM*	0.63µM*	-2%
COc1ccc2nc(NC(=O)CSc3ccccc3)sc2c1	-11%	17µM*	17%	?	13%	1%
Cc1csc(NC(=O)c2ccc(C)o2)n1	nt	15µM*	?	?	3.5µM*	-3%
COc1cc(-c2nc3nc(C)cc(C)n3c2Nc2ccc(Cl)cc2)ccc1O	2%	-9%	nt	nt	nt	nt
CCOC(=O)C1CCCN(C(=S)Nc2cc(C)cc(C)c2)C1 (stereo not given)	19%	-1%	2%	-7%	2%	-3%
COC(=O)CSC(C(=O)Nc1ccc(C)c(C)c1)c1ccccc1 (stereo not given)	9%	17µM*	-5%	6%	10%	2%
COc1ccccc1-c1nc(NCc2ccccc2)c2ccccc2n1	-106%	nt	nt	nt	nt	nt
Cc1ccc(N=Nc2ccc(N)cc2C)c(S(N)(=O)=O)c1	3%[9.22 µM]	11µM*	?	?	2.8µM*	0%
CCc1ccc2c(c1)C(=O)c1ccccc1C2=O	16µM*	6µM*	?	?	?	0%
CC1CCN(C(=O)CCc2nnc(-c3ccccc3)o2)CC1	nt	15µM*	?	?	?	-1%
COc1cccc(NC(=O)c2ccc3nsnc3c2)c1	nt	12µM*	?	?	?	-2%
COc1ccc2nc3c(cc2c1)Cc1ccccc1-3	0.5µM*	nt	nt	nt	nt	nt
CCOc1ccccc1C(=O)NC(C(=O)Nc1cccc(S(N)(=O)=O)c1)C(C)C (stereo not given)	-25%	-2%	0%	-2%	-5%	0%
Cc1cc(C)nc(/N=C(\N)Nc2cccc(OCc3ccccc3)c2)n1	nt	1%	-7%	-4%	-18%	7.1µM*
O=C(OCc1nc2ccccc2s1)C1CCN(S(=O)(=O)c2cccs2)CC1	22%	13µM*	1%	11µM*	15%	3%
CCCC(C(=O)NC(C)(C)CC)N(Cc1ccco1)C(=O)CNS(=O)(=O)c1ccccc1 (stereo not given)	nt	0%	-5%	5%	8%	2%
COc1cc(CCN2C(=O)N[C@@H](c3ccccc3)C(C(C)=O)=C2C)cc(OC)c1OC	11%	nt	nt	nt	nt	nt
CCOC(=O)c1c(NC(=O)/C=C/c2ccc(Cl)cc2)sc2c1CCC(C)C2 (stereo not given)	-3%	-2%	nt	nt	nt	nt
COC(=O)c1cccc(NC(=O)Nc2ccc(Cl)cc2Cl)c1	nt	?	?	-2%	?	13%
SMILES	SMN2 splice enh	FLuc modulator	NPC1 promoter act	ELG1 genotoxic	Rab9 promoter act	uPA surface inh
O=C(Nc1ccc(N2CCCCCC2)cc1)c1ccc[nH]1	nt	nt	1.1µM*	?	0.4µM*	?
Cc1cc(C(=O)CN2C(=O)NC3(CCCc4ccccc43)C2=O)c(C)n1Cc1cccs1 (stereo not given)	10%	6µM*	12%	11%	2%	3%
O=C(Nc1ccc(N2CCOCC2)c(Cl)c1)c1ccc(Cl)cc1	-86%	17µM*	14%	-16%	29%	-1%
Nc1ccc(N=Nc2ccccc2)c2ccccc12	nt	17µM*	?	0%	2%	0%
CCOc1ccc(CCNC(=O)c2cc3c(s2)-c2ccccc2OC3)cc1OCC	-26%	-7%	nt	nt	nt	nt
Cc1ccccc1-c1noc(-c2ccc(O)cc2)n1	?	4.8µM*	?	?	29%	3%
COc1ccc(NC(=O)CSC2=Nc3ccccc3C3=NC(CCC(=O)NCc4ccco4)C(=O)N23)cc1 (stereo not given)	nt	-3%	nt	nt	nt	nt
O=C1C2C3C=CC(C4CC34)C2C(=O)N1c1ccc2c(c1)OCO2 (stereo not given)	-20%	21µM*	7%	0%	5%	1%
CC(C)COc1ccc(C(=O)Nc2ccccc2[N+](=O)[O-])cc1	16µM*	?	?	?	?	-2%
c1ccc(-c2cn3nc(-c4ccccc4)sc3n2)cc1	nt	nt	nt	nt	nt	-3%
COc1cccc(Nc2nc3ccc(C)cc3nc2-n2nc(C)cc2C)c1	-5%	-1%	nt	nt	nt	nt
CCOC(=O)C1CCN(C(=O)c2cc3c(OC)c(OC)c(OC)cc3[nH]2)CC1	nt	-4%	-3%	9%	-3%[1.84 µM]	-5%
O=C(Nc1nccs1)c1ccc(-c2ccccc2Cl)o1	11µM*	2.4µM*	2.5µM*	4.1µM*	2.5µM*	?
CCOc1cc(C(=O)Nc2ccc(S(=O)(=O)Nc3onc(C)c3C)cc2)cc(OCC)c1OCC	nt	nt	nt	-4%	nt	2%
CC(CNC(=O)Cn1ccc2cc(S(=O)(=O)N3CCCCC3)ccc21)c1ccccc1 (stereo not given)	nt	-15%	nt	nt	nt	nt
CNC(=S)N/N=C/c1ccc(-c2ccc(Cl)c([N+](=O)[O-])c2)o1	nt	-10%	-3%	0%	-3%	-7%
N#C/C(=C(/O)c1ccc(F)cc1)c1nc2ccccc2s1	-35%	9.5µM*	2.5µM*	-2%	2.5µM*	-6%
O=C(NCCN1CCOCC1)c1cc(-c2ccc(Cl)cc2Cl)on1	nt	11µM*	27%	23%	5%	-7%
Cc1ccc(NC(=O)C(=O)Nc2ccccn2)cc1	1.6µM*	0.54µM*	?	?	0.32µM*	-7%
C=Cc1ccc(Cn2c(=O)cc(C)c3c(C)nn(C)c32)cc1	nt	-1%	nt	nt	nt	nt
COc1cccc(CNC(=O)CN2C(=O)CSc3ccc(S(=O)(=O)N(C)C)cc32)c1	nt	3%	nt	nt	nt	nt
O=C(CSc1nc2ccccc2n1Cc1ccccc1Cl)NCc1ccccc1	nt	1%	nt	nt	nt	nt
Cc1ccsc1/C=N/n1cnc2sc(C)c(C)c2c1=O	21%	11µM*	?	6%	?	-4%
O=C(NC1CCCC1)c1noc2c1CCCCC2	10µM*	?	?	14µM*	?	0%

Compound activity: PubChem BioAssay, National Center for Advancing Translational Sciences (NCATS)
